Records with an inconclusive call do not appear. Values without a mark were called inactive. Calls come from the whole dose curve; as a rule, active = well fitted cell-killing curve with a large enough effect; inconclusive = small, poorly fitted or top-dose-only effect; inactive = flat fitted curve, though single readings scatter.
Assay: Cell Viability - LYMP2-021 (AID 974);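 note: compound exposure lasts 24 hours at 37 °C; nearly all actives have a fitted effect of over 55% in size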
Conditions: LYMP2-021 lymphoblastoid cells viability; series mostly up to 92.2 µM; activity change, negative = cytotoxicity: at the top concentration
Description: NIH Chemical Genomics Center [NCGC]
NIH Molecular Libraries Screening Centers Network [MLSCN]
National Institutes of Environmental Health Sciences [NIEHS]
National Toxicology Program [NTP]
We have developed a 1536-well cell-based assay for quantitative high throughput screening (qHTS) against a number of cell lines to determine in vitro cytotoxicity of small molecules. This particular assay uses a human lymphoblastoid cell line (LYMP2-021) purchased from Coriell Institute for Medical Research.
NCGC Assay Protocol Summary:
The CellTiter-Glo luminescent cell viability assay (Promega) is a homogeneous method to measure the number of viable cells in culture. The end point readout of this assay is based on quantitation of intracellular ATP, an indicator of metabolic activity, using the luciferase reaction. Luciferase catalyzes the oxidation of beetle Luciferin to oxyluciferin and light in the presence of ATP. The luminescent signal is proportional to amount of ATP present.
Using the CellTiter-Glo luminescent cell viability assay, the amount of cellular ATP was measured in the lymphoblastoid cell line with complete culture medium following compound treatment for 24 hours. The assay was performed in opaque white Kalypsys 1536-well plates. In the screen, tetraoctylammonium bromide was used as positive control. Library compounds were measured for their ability to cause acute toxicity in the cell line, as reflected by a decrease in intracellular ATP levels, in a concentration-dependent manner. […] AC50 values were determined from concentration-response data modeled with the standard Hill equation.
qHTS protocol for CellTiter Glo lymphoblastoid cellular assay
[Step] [Parameter] [Value] [Description]
1. Reagent; 5 uL; 2500 lymphoblastoid cells/well
2. Time; 5 hr; 37 C incubation
4. Controls; 23 nL; Tetraoctylammonium bromide 6.4pM to 92 uM
5. Time; 24 hr; 37 C incubation
6. Reagent; 5 uL; CellTiter Glo reagent
7. Time; 30 min; Room Temperature
8. Detection; Luminescence; Viewlux plate reader
Keywords: cell viability, cytotoxicity, lymphoblastoid cell line, luminescence, NTPHTS, NTPHTS_NCGC, NIEHS, DSSTox, MLSMR, MLSCN, NIH Roadmap, qHTS, NCGC
% is set by controls: 0 for no effect and ±100 for the full control effect.

Compound	activity change, negative = cytotoxicity [%]
CC(C)C#N	-3.69
[O-][Cl+]O	1.61
CCCCC(CC)COC(=O)c1ccc(C(=O)OCC(CC)CCCC)c(C(=O)OCC(CC)CCCC)c1 (stereo not given)	-12.6
ClCc1ccccn1	-3.56
Cc1ccc2c(C)cccc2c1	-1.26
BrCC(Br)C1CCC(Br)C(Br)C1 (stereo not given)	-5.85
C=CC(=O)OCCN(C)C	-3.69
CC(Cl)(Cl)Cl	-0.764
CC(C#N)CCC#N (stereo not given)	-1.79
Nc1ccc(Cc2ccc(N)c(Cl)c2)cc1Cl	-1.4
CC(C)(Cl)[N+](=O)[O-]	-1.93
CCCCC#N	-3.72
Clc1ccccc1	-0.183
c1ccc2c(c1)CCNC2	1.69
Clc1cc(Cl)c(Cl)c(Cl)c1	0.406
Oc1cc(Cl)ccc1Cl	-0.845
BrCCc1ccccc1	-3.02
Cc1ccc(N)c(C)c1	1.34
O=P(OCCCl)(OCCCl)OCCCl	-3.37
O=C(Cl)OCc1ccccc1	-1.22

Compound	activity change, negative = cytotoxicity [%]
ClCC(Br)CBr (stereo not given)	-1.31
N#CCCCCC#N	-1.43
c1ccc(NNc2ccccc2)cc1	-4.22
Nc1cc(Cl)cc(C(=O)O)c1Cl	1.64
Brc1ccc(Oc2ccc(Br)cc2Br)c(Br)c1	-3.86
C1CC2OC2CC1C1CO1 (stereo not given)	-4.21
C=C(Cl)CSC(=S)N(CC)CC	-28.1
O=[N+]([O-])c1ccc(Cl)c(Cl)c1Cl	-2.19
Clc1ccc(Cl)c(Cl)c1	-1.82
OCC(Cl)CCl (stereo not given)	1.61
CCN(N=O)C(N)=O	-2.42
[O-][Cl+2]([O-])O	-2.52
O=[N+]([O-])CCO	-0.746
CCCCCCCCCCCOC(=O)c1ccccc1C(=O)OCCCCCCCCCCC	0.846
CC[N+](=O)[O-]	-0.997
C=CC(=O)OCC(CC)CCCC (stereo not given)	0.903
O=[N+]([O-])c1cccc2c([N+](=O)[O-])cccc12	1.54
CCBr	2.16
OCCCCO	1.33
Cc1cccc(C)c1N	-6.69

Source: PubChem BioAssay (NCATS)
